Where a chain is given by its changes, count along the chain named.

From paper PMC11006913 come the findings set out here.

Assay in all cases: PBM; 200 nM protein, PBS
Conditions in all cases: dsDNA, one strand shown

Test [1] addresses CRX (Homo sapiens, UniProt O43186 26-111).
In test [2] the target is CRX (Homo sapiens, UniProt O43186 26-111, E42D).
In another test the target is PITX2 (Homo sapiens, UniProt Q99697 72-157).
In test [3] the target is PROP1 (Homo sapiens, UniProt O75360 56-141).
Sequence of PROP1 (Homo sapiens, UniProt O75360 56-141) (O75360 56-141): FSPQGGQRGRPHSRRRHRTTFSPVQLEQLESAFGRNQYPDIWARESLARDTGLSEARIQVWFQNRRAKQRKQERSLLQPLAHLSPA
Test [4] deals with PROP1 (Homo sapiens, UniProt O75360 56-141, R99H).
Sequence of PROP1 (Homo sapiens, UniProt O75360 56-141, R99H) (O75360 56-141 R99H): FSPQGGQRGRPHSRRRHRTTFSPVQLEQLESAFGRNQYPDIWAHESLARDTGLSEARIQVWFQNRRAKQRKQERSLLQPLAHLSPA
The target of test [5] is PROP1 (Homo sapiens, UniProt O75360 56-141, F88S).
Sequence of PROP1 (Homo sapiens, UniProt O75360 56-141, F88S) (O75360 56-141 F88S): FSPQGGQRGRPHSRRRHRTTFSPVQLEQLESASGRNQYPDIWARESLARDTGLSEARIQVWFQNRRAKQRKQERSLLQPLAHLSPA
Test [6] concerns the target CRX (Homo sapiens, UniProt O43186 26-111, R41L).
Test [7] addresses MSX2 (Homo sapiens, UniProt P35548 130-214, R199I).
The target of test [8] is MSX2 (Homo sapiens, UniProt P35548 130-214).
Sequence of MSX2 (Homo sapiens, UniProt P35548 130-214) (P35548 130-214): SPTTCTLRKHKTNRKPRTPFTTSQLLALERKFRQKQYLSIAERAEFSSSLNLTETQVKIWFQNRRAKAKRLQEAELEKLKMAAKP
Test [9] has as its target MSX2 (Homo sapiens, UniProt P35548 130-214, F161Y).
The target of test [10] is ALX1 (Homo sapiens, UniProt Q15699 118-204, L144V).
Sequence of ALX1 (Homo sapiens, UniProt Q15699 118-204, L144V) (Q15699 118-204 L144V): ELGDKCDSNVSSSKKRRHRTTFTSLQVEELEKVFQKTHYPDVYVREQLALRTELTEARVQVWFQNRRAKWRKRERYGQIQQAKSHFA
Test [11] has as its target ALX1 (Homo sapiens, UniProt Q15699 118-204, L144R).
Test [12] addresses ALX1 (Homo sapiens, UniProt Q15699 118-204).
The target of test [13] is T1, NKX2-6 (Homo sapiens, UniProt A6NCS4 118-204).
T1 sequence: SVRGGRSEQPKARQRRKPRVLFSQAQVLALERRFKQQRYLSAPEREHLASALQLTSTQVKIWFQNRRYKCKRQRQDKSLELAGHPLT

Test [14] has as its target VAX1 (Homo sapiens, UniProt Q5SQQ9 86-172).
Test [15] deals with T2, NKX2-6 (Homo sapiens, UniProt A6NCS4 118-204, F151L).
T2 sequence: T1 sequence with F34L

Test [16] concerns the target VAX1 (Homo sapiens, UniProt Q5SQQ9 86-172, T142I).
Test [17] addresses VAX1 (Homo sapiens, UniProt Q5SQQ9 86-172, K157R).
The target in test [18] is ALX3 (Homo sapiens, UniProt O95076 139-225, N203Q).
Sequence of ALX3 (Homo sapiens, UniProt O95076 139-225, N203Q) (O95076 139-225 N203Q): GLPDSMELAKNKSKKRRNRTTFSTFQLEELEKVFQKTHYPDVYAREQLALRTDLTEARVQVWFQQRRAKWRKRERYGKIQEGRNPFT
The target of test [19] is ALX3 (Homo sapiens, UniProt O95076 139-225).
Sequence of ALX3 (Homo sapiens, UniProt O95076 139-225) (O95076 139-225): as the sequence (O95076 139-225 N203Q) above, with Q65N counted along it
Test [20] concerns the target ALX3 (Homo sapiens, UniProt O95076 139-225, L168Q).
Test [21] concerns the target ALX3 (Homo sapiens, UniProt O95076 139-225, L168V).
Test [22] addresses ALX3 (Homo sapiens, UniProt O95076 139-225, N203S).

Sequence of CRX (Homo sapiens, UniProt O43186 26-111, E42D) (O43186 26-111 E42D): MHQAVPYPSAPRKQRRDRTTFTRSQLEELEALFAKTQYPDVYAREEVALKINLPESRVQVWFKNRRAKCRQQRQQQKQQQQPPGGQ
Sequence of CRX (Homo sapiens, UniProt O43186 26-111) (O43186 26-111): as the sequence (O43186 26-111 E42D) above, with D17E counted along it
Sequence of CRX (Homo sapiens, UniProt O43186 26-111, R41L) (O43186 26-111 R41L): as the sequence (O43186 26-111 E42D) above, with R16L, D17E counted along it
Sequence of MSX2 (Homo sapiens, UniProt P35548 130-214, F161Y) (P35548 130-214 F161Y): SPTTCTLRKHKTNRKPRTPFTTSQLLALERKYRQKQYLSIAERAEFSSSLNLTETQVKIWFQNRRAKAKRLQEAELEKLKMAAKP
Sequence of ALX1 (Homo sapiens, UniProt Q15699 118-204) (Q15699 118-204): as the sequence (Q15699 118-204 L144V) above, with V27L counted along it
Sequence of ALX1 (Homo sapiens, UniProt Q15699 118-204, L144R) (Q15699 118-204 L144R): as the sequence (Q15699 118-204 L144V) above, with V27R counted along it
Sequence of ALX3 (Homo sapiens, UniProt O95076 139-225, L168V) (O95076 139-225 L168V): as the sequence (O95076 139-225 N203Q) above, with L30V, Q65N counted along it
Sequence of ALX3 (Homo sapiens, UniProt O95076 139-225, N203S) (O95076 139-225 N203S): as the sequence (O95076 139-225 N203Q) above, with Q65S counted along it
Sequence of ALX3 (Homo sapiens, UniProt O95076 139-225, L168Q) (O95076 139-225 L168Q): as the sequence (O95076 139-225 N203Q) above, with L30Q, Q65N counted along it
Sequence of VAX1 (Homo sapiens, UniProt Q5SQQ9 86-172) (Q5SQQ9 86-172): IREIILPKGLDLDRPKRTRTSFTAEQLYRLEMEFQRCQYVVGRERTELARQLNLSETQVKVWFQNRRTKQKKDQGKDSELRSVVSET
Sequence of VAX1 (Homo sapiens, UniProt Q5SQQ9 86-172, K157R) (Q5SQQ9 86-172 K157R): as the sequence (Q5SQQ9 86-172) above, with K72R counted along it
Sequence of VAX1 (Homo sapiens, UniProt Q5SQQ9 86-172, T142I) (Q5SQQ9 86-172 T142I): as the sequence (Q5SQQ9 86-172) above, with T57I counted along it
Sequence of MSX2 (Homo sapiens, UniProt P35548 130-214, R199I) (P35548 130-214 R199I): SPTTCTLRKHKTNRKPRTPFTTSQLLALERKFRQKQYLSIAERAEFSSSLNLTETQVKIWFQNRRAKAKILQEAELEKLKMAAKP

As to CATAATCC, the binding signal was 13.4 upbm affinity estimate (log intensity, higher = more binding, comparable within an allelic series) with CRX [1]; 13.4 upbm affinity estimate (log intensity, higher = more binding, comparable within an allelic series) with CRX [2]; 13.1 upbm affinity estimate (log intensity, higher = more binding, comparable within an allelic series) in the test with PITX2; 8.29 upbm affinity estimate (log intensity, higher = more binding, comparable within an allelic series) in the test with PROP1 [3]; 7.92 upbm affinity estimate (log intensity, higher = more binding, comparable within an allelic series) with PROP1 [4]; 7.15 upbm affinity estimate (log intensity, higher = more binding, comparable within an allelic series) with PROP1 [5]. In addition, the binding signal in the test with CRX [6] is 13.4 upbm affinity estimate (log intensity, higher = more binding, comparable within an allelic series).
Consider CGGGGTGC, for which the binding signal is 8.16 upbm affinity estimate (log intensity, higher = more binding, comparable within an allelic series) in the test with CRX [1]; 8.25 upbm affinity estimate (log intensity, higher = more binding, comparable within an allelic series) with CRX [2]; 9.55 upbm affinity estimate (log intensity, higher = more binding, comparable within an allelic series) with MSX2 [7]; 9.66 upbm affinity estimate (log intensity, higher = more binding, comparable within an allelic series) in the test with MSX2 [8]; 9.67 upbm affinity estimate (log intensity, higher = more binding, comparable within an allelic series) in the test with MSX2 [9]; 8.31 upbm affinity estimate (log intensity, higher = more binding, comparable within an allelic series) with CRX [6].
Turning to CGTAATCC, the binding signal in the test with CRX [1] is 13.2 upbm affinity estimate (log intensity, higher = more binding, comparable within an allelic series); with CRX [2] it was 13.2 upbm affinity estimate (log intensity, higher = more binding, comparable within an allelic series); in the test with PITX2, 13 upbm affinity estimate (log intensity, higher = more binding, comparable within an allelic series); in the test with CRX [6], 13.2 upbm affinity estimate (log intensity, higher = more binding, comparable within an allelic series).
Take AATAATCC: the binding signal with CRX [1] was 13.4 upbm affinity estimate (log intensity, higher = more binding, comparable within an allelic series); in the test with CRX [2], 13.4 upbm affinity estimate (log intensity, higher = more binding, comparable within an allelic series); with PITX2 it was 13 upbm affinity estimate (log intensity, higher = more binding, comparable within an allelic series); with MSX2 [8], 11.5 upbm affinity estimate (log intensity, higher = more binding, comparable within an allelic series); with MSX2 [9], 11.3 upbm affinity estimate (log intensity, higher = more binding, comparable within an allelic series); with CRX [6] it was 13.4 upbm affinity estimate (log intensity, higher = more binding, comparable within an allelic series).
As for TAATCCTA, the binding signal with CRX [1] was 13.4 upbm affinity estimate (log intensity, higher = more binding, comparable within an allelic series); with CRX [2], 13.4 upbm affinity estimate (log intensity, higher = more binding, comparable within an allelic series); in the test with PITX2, 13.2 upbm affinity estimate (log intensity, higher = more binding, comparable within an allelic series); with CRX [6], 13.3 upbm affinity estimate (log intensity, higher = more binding, comparable within an allelic series).
As to ATAATCTC, the binding signal with CRX [1] was 13.1 upbm affinity estimate (log intensity, higher = more binding, comparable within an allelic series); with CRX [2], 13.1 upbm affinity estimate (log intensity, higher = more binding, comparable within an allelic series); with PITX2 it was 12.7 upbm affinity estimate (log intensity, higher = more binding, comparable within an allelic series); with CRX [6] it was 13.1 upbm affinity estimate (log intensity, higher = more binding, comparable within an allelic series).
As for AGTTTATC, the binding signal in the test with CRX [1] is 10.5 upbm affinity estimate (log intensity, higher = more binding, comparable within an allelic series); in the test with CRX [2] it was 10.3 upbm affinity estimate (log intensity, higher = more binding, comparable within an allelic series); with ALX1 [10], 7.91 upbm affinity estimate (log intensity, higher = more binding, comparable within an allelic series); with ALX1 [11] it was 8.01 upbm affinity estimate (log intensity, higher = more binding, comparable within an allelic series); in the test with CRX [6], 10.2 upbm affinity estimate (log intensity, higher = more binding, comparable within an allelic series); with ALX1 [12] it was 8.04 upbm affinity estimate (log intensity, higher = more binding, comparable within an allelic series).
On to GATAATCC, for which the binding signal is 13.6 upbm affinity estimate (log intensity, higher = more binding, comparable within an allelic series) with CRX [1]; 13.8 upbm affinity estimate (log intensity, higher = more binding, comparable within an allelic series) in the test with CRX [2]; 13.4 upbm affinity estimate (log intensity, higher = more binding, comparable within an allelic series) with PITX2; 13.9 upbm affinity estimate (log intensity, higher = more binding, comparable within an allelic series) in the test with CRX [6].
As to GGATTAAC, the binding signal with CRX [1] is 13.6 upbm affinity estimate (log intensity, higher = more binding, comparable within an allelic series); in the test with CRX [2], 13.6 upbm affinity estimate (log intensity, higher = more binding, comparable within an allelic series); with PITX2, 13.3 upbm affinity estimate (log intensity, higher = more binding, comparable within an allelic series); in the test with CRX [6] it was 13.5 upbm affinity estimate (log intensity, higher = more binding, comparable within an allelic series).
Consider GGGGCTTA, for which the binding signal is 12.8 upbm affinity estimate (log intensity, higher = more binding, comparable within an allelic series) with CRX [1]; 12.7 upbm affinity estimate (log intensity, higher = more binding, comparable within an allelic series) in the test with CRX [2]; 12.4 upbm affinity estimate (log intensity, higher = more binding, comparable within an allelic series) in the test with PITX2.
For the sequence CCCAGTCC, the binding signal with CRX [1] was 8.2 upbm affinity estimate (log intensity, higher = more binding, comparable within an allelic series); in the test with CRX [2], 8.28 upbm affinity estimate (log intensity, higher = more binding, comparable within an allelic series); with NKX2-6 [13], 9.59 upbm affinity estimate (log intensity, higher = more binding, comparable within an allelic series); with VAX1 [14] it was 7.25 upbm affinity estimate (log intensity, higher = more binding, comparable within an allelic series); in the test with NKX2-6 [15], 9.36 upbm affinity estimate (log intensity, higher = more binding, comparable within an allelic series); with VAX1 [16], 7.27 upbm affinity estimate (log intensity, higher = more binding, comparable within an allelic series). For the same sequence, the binding signal in the test with CRX [6] was 8.25 upbm affinity estimate (log intensity, higher = more binding, comparable within an allelic series); with VAX1 [17], 7.03 upbm affinity estimate (log intensity, higher = more binding, comparable within an allelic series).
With CTGGATTA, the binding signal with CRX [1] was 13.1 upbm affinity estimate (log intensity, higher = more binding, comparable within an allelic series); in the test with CRX [2], 13.1 upbm affinity estimate (log intensity, higher = more binding, comparable within an allelic series); in the test with PITX2 it was 13 upbm affinity estimate (log intensity, higher = more binding, comparable within an allelic series); with CRX [6], 12.9 upbm affinity estimate (log intensity, higher = more binding, comparable within an allelic series).
As to AGAGATTA, the binding signal is 13.1 upbm affinity estimate (log intensity, higher = more binding, comparable within an allelic series) in the test with CRX [1]; 13.1 upbm affinity estimate (log intensity, higher = more binding, comparable within an allelic series) in the test with CRX [2]; 12.7 upbm affinity estimate (log intensity, higher = more binding, comparable within an allelic series) in the test with PITX2; 13 upbm affinity estimate (log intensity, higher = more binding, comparable within an allelic series) with CRX [6].
Consider CGGCTTAA, for which the binding signal with CRX [1] was 12.9 upbm affinity estimate (log intensity, higher = more binding, comparable within an allelic series); with CRX [2], 12.8 upbm affinity estimate (log intensity, higher = more binding, comparable within an allelic series); with PITX2 it was 12.5 upbm affinity estimate (log intensity, higher = more binding, comparable within an allelic series).
As to GAGACTGC, the binding signal is 8.28 upbm affinity estimate (log intensity, higher = more binding, comparable within an allelic series) with CRX [1]; 8.22 upbm affinity estimate (log intensity, higher = more binding, comparable within an allelic series) in the test with CRX [2]; 7.74 upbm affinity estimate (log intensity, higher = more binding, comparable within an allelic series) with ALX3 [18]; 7.6 upbm affinity estimate (log intensity, higher = more binding, comparable within an allelic series) with ALX3 [19]; 7.71 upbm affinity estimate (log intensity, higher = more binding, comparable within an allelic series) with ALX3 [20]; 7.72 upbm affinity estimate (log intensity, higher = more binding, comparable within an allelic series) in the test with ALX3 [21]. Further, the binding signal in the test with CRX [6] is 8.35 upbm affinity estimate (log intensity, higher = more binding, comparable within an allelic series); in the test with ALX3 [22] it was 7.73 upbm affinity estimate (log intensity, higher = more binding, comparable within an allelic series).
